Results on 17 compounds are retold here after PubChem BioAssay (NCATS).

Assay [1] addresses ATP-dependent 6-phosphofructokinase (Trypanosoma brucei brucei) (UniProt O15648). In words: qHTS Assay to Find Inhibitors of T. brucei phosphofructokinase: hit validation (AID 492961).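 Also: luminescence reports ADP formed as PFK phosphorylates fructose-6-phosphate with ATP; series mostly up to about 51 µM; % is scaled to controls: 0 for no effect and ±100 for the full control effect.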 The procedure, abridged: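 Reaction: 0.1 M triethanolamine pH 8.0, 5 mM MgCl2, F6P 0.5 mM, ATP 0.1 mM, PFK 1.25 nM, 45 min RT. Read-out: ADP-Glo luminescence. Analysis: concentration-response fits, classed by r2 and efficacy.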

A short description of assay [2]: Validation screen for small molecules that induce genotoxicity in human embryonic kidney (HEK293T) cells expressing luciferase-tagged ELG1 (AID 493106). Also: 0% is about no effect. The procedure, abridged:
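Luminescence from an ELG1-luciferase fusion serves as the read-out, rising when genetic stress elevates ELG1 protein. HEK293T reporter cells (2,000 per well) received 23 nL compound, incubated 16 hr at 37 °C, then ONE-Glo for 30 min at room temperature.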

Assay [3] in a line: qHTS for Inhibitors of Cell Surface uPA Generation: Validation Assay (AID 493164). Also: 0% is about no effect. The procedure, abridged: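 RAW 264.7 cells (4000/well) were plated overnight, then exposed for 18 h at 37 C, 5% CO2 to compounds in a 7-point 1:5 titration (2.45 nM–38.3 uM final). Intracellular ATP was read by ATP-Lite luminescence.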
(Quantitative high-throughput screening tests each substance at several concentrations.)

Assay [4] deals with Peptidyl-prolyl cis-trans isomerase NIMA-interacting 1 (Homo sapiens) (UniProt Q13526). Put plainly: qHTS Validation Assay to Find Inhibitors of Pin1 (AID 504536; active = well fitted inhibition curve with a large enough effect in the polarisation, with a control signal flat, not every such curve was filed as active; the % refers to the polarisation;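 also: 0% = full Pin1 enzyme wells and -100% = no-enzyme wells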). The procedure, abridged:
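Fluorescence polarization competition: compounds (titration) displace HiFluor-488-labeled Pin1-1b peptide from Pin1 (0.3 uM final) in pH 7.5 HEPES buffer with DTT, 10 min at room temperature; %Activity normalized to no-enzyme wells, curves fitted.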

Assay [5] addresses Phosphoglycerate kinase, glycosomal (Trypanosoma brucei brucei) (UniProt P07378). Put plainly: qHTS Validation Assay to Find Inhibitors of Phosphoglycerate Kinase (AID 504547).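 Also: control wells lack PGK and mark full inhibition.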 The procedure, abridged:
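Substrate/PGK mix plus compound; reaction started with GAPDH (100nM final) to form 1,3-BPG; 60 min RT; Kinase-Glo Plus 10 min; luminescence. TEA 100mM pH 7.6, MgCl2 5mM, Tween-20 0.01%.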

Assay [6] concerns the target phosphoglycerate mutase (Leishmania major) (UniProt Q4Q090). Put plainly: qHTS Validation Assay to Find Inhibitors of Phosphoglycerate Mutase (AID 504548). Also: series mostly up to about 58 µM; % is scaled to controls: 0 for no effect and ±100 for the full control effect. The procedure, abridged: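 Lm PGAM at 1.25 nM final with substrate in 100 mM TEA pH 7.6, 5 mM MgCl2, 0.01% Tween-20; 45 min at room temperature. Kinase-GloPlus added, 10 min, end-point luminescence read.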
The target in assay [7] is Ubiquitin carboxyl-terminal hydrolase 1 (Homo sapiens) (UniProt O94782). Put plainly: Inhibitors of USP1/UAF1: Pilot qHTS (AID 504865). Also: nearly all actives have a fitted effect of over 35% in size. Also: potency is read from the fitted curve at half-maximal effect. The procedure, abridged: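 In 50mM HEPES pH 7.8 containing 0.5mM EDTA, 1mM TCEP, 0.1 mg/ml BSA and 0.01% Tween-20, 1nM USP1/UAF1 is exposed to compound for 15 min, then Ub-Rho (150nM final) is added and fluorescence is read over time.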

The nature of assay [8]: qHTS for Inhibitors of ATXN expression: Validation of Cytotoxic Assay (AID 588349). Also: % is scaled to controls: 0 for no effect and ±100 for the full control effect. The procedure, abridged:
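Read-out: ATP-based luminescence (CellTiter Glo) reflecting viability of HEK293 cells after 72 hr incubation at 37 degrees C with a concentration series of each compound.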

Assay [9] has as its target Thyrotropin-releasing hormone receptor (Homo sapiens) (UniProt P34981). Put plainly: qHTS for Small Molecule Agonists and Allosteric Enhancers of Human TRH Receptor: Validation Screen for Agonists (AID 493127;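 active = calcium activation more than 3 SD above the typical response in the agonist read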;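 also: intracellular calcium rise by fluo-8 fluorescence before TRH EC20 addition; 0% is about no effect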). The following applies: TRH receptor agonist cell assay; at 2 µM; stronger effect = higher value. The procedure, abridged: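 Cells 2000/well, 10% FCS, 18 h 33.5C/5% CO2 → fluo-8 Ca dye, RT 30 min–1.5 h → FDSS baseline 10 × 1 s → compound added → 230 cycles (1 s/cycle) agonist mode. TRH controls.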

The target in assay [10] is ATPase family AAA domain-containing protein 5 (Homo sapiens) (UniProt Q96QE3). In words: Validation screen for small molecules that inhibit ELG1-dependent DNA repair in human embryonic kidney (HEK293T) cells expressing luciferase-tagged ELG1 (AID 493107). Also: nearly all actives have a fitted effect of over 70% in size. Also: potency is read from the fitted curve at half-maximal effect. The procedure, abridged: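 Luminescence from ONE-Glo, developed 30 min at room temperature, served as read-out of ELG1-luciferase levels. Beforehand, reporter HEK293T cells received 5-fluorouridine plus test compound for 16 hr at 37 °C.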

A short description of assay [11]: Nrf2 qHTS screen for inhibitors: Validation (AID 493153; active = well fitted inhibition curve with a large enough effect in the main read-out, with a control signal flat, not every such curve was filed as active; also: potency is read from the fitted curve at half-maximal effect). The following applies: Potency: luciferase luminescence; viability change: measured here: cytotoxicity max response. The procedure, abridged:
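Luminescence from an ARE-firefly luciferase reporter in A549 cells gives Nrf2 inhibition; an earlier CellTiter-Fluor fluorescent read flags cytotoxicity. Cells in 5% FBS OPTI-MEM received compound dilution series for 18-24 h at 37°C.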

Assay [12] in a line: Validation screen for small molecules that induce DNA re-replication in SW480 colon adenocarcinoma cells (AID 504364). Also: 0% is about no effect. The procedure, abridged: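 250 cells/well; compound pinned in; 48 hr, 37 C, 5% CO2; Hoechst added, 40 min; nuclear fluorescence imaged, 405 ex / 500-530 em; re-replication scored as increase in high-intensity nuclei.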
In assay [13] the target is Estrogen receptor (Homo sapiens) (UniProt P03372). In words: qHTS assay for small molecule agonists of estrogen receptor alpha signaling (AID 588514; calls by dose curve;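 also: 0% = vehicle only and 100% = reference agonist; nearly all actives have a fitted effect of over 70% in size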). The procedure, abridged: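 Cells were plated at 5000/well, incubated 4 hrs at 37 C, dosed with compound titration series, incubated 18 hrs at 37 C, loaded with CCF4 dye for 2 hrs at RT, then fluorescence was read.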
Assay [14] concerns the target Glucocorticoid receptor (Homo sapiens) (UniProt P04150). In words: qHTS assay for small molecule agonists of glucocorticoid receptor signaling (AID 588532; active = well fitted curve in the direction sought with a large enough effect in the signal ratio, with a control signal flat; the % refers to the signal ratio;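 also: 100% = dexamethasone at 0.1 µM and 0% = DMSO only wells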). The following applies: HeLa MMTV-bla, beta-lactamase ratio, agonist, 18 h; stronger effect = higher value; percent of dexamethasone control, DMSO zero. The procedure, abridged: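 Stimulation of a glucocorticoid response element-driven beta-lactamase gene was measured in HeLa cells. Responses were scaled between DMSO basal and 0.1 uM dexamethasone, then fitted for half-maximal stimulation.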

Assay [15] has as its target Bile acid receptor (Homo sapiens) (UniProt Q96RI1). In words: qHTS assay for small molecule antagonists of farnesoid X receptor signaling (AID 588526; calls by dose curve; also: % is scaled to controls: 0 for no effect and ±100 for the full control effect). The procedure, abridged:
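Concentration-response titrations were fitted to the Hill equation for half-maximal inhibition and maximal response, with data normalised to 50 uM chenodeoxycholic acid and DMSO control wells. Cells: FXR-UAS-bla HEK293T, dialyzed FBS.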

The target in assay [16] is Glucocorticoid receptor (Homo sapiens) (UniProt P04150). Put plainly: qHTS assay for small molecule antagonists of glucocorticoid receptor signaling (AID 588533; active = well fitted inhibition curve with a large enough effect in the signal ratio, with a control signal flat, not every such curve was filed as active; the % refers to the signal ratio). The procedure, abridged:
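Antagonist-mode qHTS: compound titrations added to GRE-bla HeLa cells, then dexamethasone 2 nM final; 18 h, 37 C. CCF4 FRET fluorescence normalized to dexamethasone and DMSO; IC50 from Hill fit.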

The target in assay [17] is Androgen receptor (Homo sapiens) (UniProt P10275). Put plainly: qHTS assay for small molecule agonists of androgen receptor signaling (AID 588515; active = well fitted curve in the direction sought with a large enough effect in the signal ratio, with a control signal flat; the % refers to the signal ratio; also: % is scaled to controls: 0 for no effect and ±100 for the full control effect). The following applies: AR-UAS-bla HEK293, beta-lactamase ratio, agonist 16 h; stronger effect = higher value. The procedure, abridged:
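EC50 and efficacy came from Hill fits of titrations (up to 92 uM) normalized to 30 nM R1881 as 100% and DMSO as 0%. Compound exposure was 16 h at 37 C on AR-UAS-bla HEK293 cells, with a 405/460/530 nm CCF4 fluorescence read.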

The target is the same in assay [18]. Put plainly: qHTS assay for small molecule antagonists of androgen receptor signaling (AID 588516; active = well fitted curve in the direction sought with a large enough effect in the signal ratio, with a control signal flat, not every such curve was filed as active; the % refers to the signal ratio; also: % is scaled to controls: 0 for no effect and ±100 for the full control effect). The procedure, abridged:
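Cells were plated and incubated 5 h, compounds added in titration, then R1881 (10 nM final) as agonist. After 16 h at 37 C, CCF4 substrate was loaded for 2 h at room temperature and fluorescence measured.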

Inconclusive results are not listed. The source made the active and inactive calls. Unless noted, calls follow the shape of the dose curve; as a rule, active = well fitted curve in the direction sought with a large enough effect; inconclusive = small, poorly fitted or top-dose-only effect, or another doubt; inactive = no such curve, though single readings can be large; an effect the other way counts as inactive or inconclusive.

Chain of Androgen receptor (Homo sapiens) (P10275 whole entry, looked up): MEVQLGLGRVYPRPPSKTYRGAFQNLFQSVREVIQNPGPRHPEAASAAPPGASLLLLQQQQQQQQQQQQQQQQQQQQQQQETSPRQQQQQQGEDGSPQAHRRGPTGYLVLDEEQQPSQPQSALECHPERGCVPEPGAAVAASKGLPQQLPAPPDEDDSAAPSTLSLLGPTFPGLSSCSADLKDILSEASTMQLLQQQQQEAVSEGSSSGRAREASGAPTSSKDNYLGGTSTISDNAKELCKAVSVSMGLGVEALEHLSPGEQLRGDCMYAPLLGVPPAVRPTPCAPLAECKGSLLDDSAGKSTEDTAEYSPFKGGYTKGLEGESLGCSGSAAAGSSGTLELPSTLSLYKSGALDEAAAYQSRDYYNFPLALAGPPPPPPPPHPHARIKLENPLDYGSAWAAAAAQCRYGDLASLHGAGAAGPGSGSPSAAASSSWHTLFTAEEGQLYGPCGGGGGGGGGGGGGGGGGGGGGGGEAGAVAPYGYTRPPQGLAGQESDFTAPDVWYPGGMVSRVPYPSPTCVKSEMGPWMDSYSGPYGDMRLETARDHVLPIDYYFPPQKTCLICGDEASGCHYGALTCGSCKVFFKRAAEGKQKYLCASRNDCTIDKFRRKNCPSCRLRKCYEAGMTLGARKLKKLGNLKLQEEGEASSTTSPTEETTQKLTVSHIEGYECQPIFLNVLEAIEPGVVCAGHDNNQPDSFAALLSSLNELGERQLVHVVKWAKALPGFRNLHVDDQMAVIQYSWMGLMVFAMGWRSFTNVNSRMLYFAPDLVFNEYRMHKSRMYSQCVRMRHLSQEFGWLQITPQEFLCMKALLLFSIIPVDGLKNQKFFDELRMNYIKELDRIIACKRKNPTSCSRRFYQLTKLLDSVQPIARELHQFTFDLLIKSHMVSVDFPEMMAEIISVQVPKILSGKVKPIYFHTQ
Chain of Bile acid receptor (Homo sapiens) (Q96RI1 whole entry, looked up): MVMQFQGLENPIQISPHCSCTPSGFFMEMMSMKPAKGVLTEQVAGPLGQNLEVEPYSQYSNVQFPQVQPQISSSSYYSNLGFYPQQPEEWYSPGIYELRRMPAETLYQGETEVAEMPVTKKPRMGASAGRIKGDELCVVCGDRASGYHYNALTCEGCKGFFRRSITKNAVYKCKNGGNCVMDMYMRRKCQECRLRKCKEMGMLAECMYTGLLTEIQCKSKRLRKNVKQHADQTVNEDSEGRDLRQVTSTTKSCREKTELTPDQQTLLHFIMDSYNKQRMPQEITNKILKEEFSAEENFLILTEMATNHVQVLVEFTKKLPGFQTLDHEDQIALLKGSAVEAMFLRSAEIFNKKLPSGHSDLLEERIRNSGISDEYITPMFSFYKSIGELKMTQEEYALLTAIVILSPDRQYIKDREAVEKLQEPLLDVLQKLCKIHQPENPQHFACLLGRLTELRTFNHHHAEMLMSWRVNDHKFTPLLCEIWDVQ
Chain of Ubiquitin carboxyl-terminal hydrolase 1 (Homo sapiens) (O94782 whole entry, looked up): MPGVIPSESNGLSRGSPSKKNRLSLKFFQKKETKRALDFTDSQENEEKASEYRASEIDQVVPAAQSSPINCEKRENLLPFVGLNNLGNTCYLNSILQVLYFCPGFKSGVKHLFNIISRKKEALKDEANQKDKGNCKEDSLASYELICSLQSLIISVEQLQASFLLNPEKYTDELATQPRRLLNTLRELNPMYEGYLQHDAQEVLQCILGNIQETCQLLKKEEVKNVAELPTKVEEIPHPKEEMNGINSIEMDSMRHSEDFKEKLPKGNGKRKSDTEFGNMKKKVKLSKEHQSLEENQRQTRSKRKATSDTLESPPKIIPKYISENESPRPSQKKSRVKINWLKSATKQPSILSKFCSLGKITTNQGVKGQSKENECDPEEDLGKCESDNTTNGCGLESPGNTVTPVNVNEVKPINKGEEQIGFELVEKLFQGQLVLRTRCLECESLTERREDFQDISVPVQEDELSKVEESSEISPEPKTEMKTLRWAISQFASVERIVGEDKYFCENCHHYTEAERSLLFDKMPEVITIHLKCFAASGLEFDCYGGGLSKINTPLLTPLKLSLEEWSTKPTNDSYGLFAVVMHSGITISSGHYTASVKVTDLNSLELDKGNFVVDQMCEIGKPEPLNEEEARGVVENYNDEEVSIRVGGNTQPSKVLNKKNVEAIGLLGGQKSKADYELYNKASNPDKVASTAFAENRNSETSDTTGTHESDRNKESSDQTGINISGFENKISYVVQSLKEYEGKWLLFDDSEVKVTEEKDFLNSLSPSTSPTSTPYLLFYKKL
Chain of Thyrotropin-releasing hormone receptor (Homo sapiens) (P34981 whole entry, looked up): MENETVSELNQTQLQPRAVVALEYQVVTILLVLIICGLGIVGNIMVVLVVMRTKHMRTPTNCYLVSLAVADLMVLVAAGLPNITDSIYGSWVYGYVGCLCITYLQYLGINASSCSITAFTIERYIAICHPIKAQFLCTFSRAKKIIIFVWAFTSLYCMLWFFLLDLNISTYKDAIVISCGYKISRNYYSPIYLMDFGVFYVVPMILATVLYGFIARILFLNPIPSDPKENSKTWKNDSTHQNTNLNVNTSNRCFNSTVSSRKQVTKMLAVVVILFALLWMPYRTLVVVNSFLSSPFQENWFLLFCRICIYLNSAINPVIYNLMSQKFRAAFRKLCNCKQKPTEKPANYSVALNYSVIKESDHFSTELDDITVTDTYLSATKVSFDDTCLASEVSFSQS
Chain of Peptidyl-prolyl cis-trans isomerase NIMA-interacting 1 (Homo sapiens) (Q13526 whole entry, looked up): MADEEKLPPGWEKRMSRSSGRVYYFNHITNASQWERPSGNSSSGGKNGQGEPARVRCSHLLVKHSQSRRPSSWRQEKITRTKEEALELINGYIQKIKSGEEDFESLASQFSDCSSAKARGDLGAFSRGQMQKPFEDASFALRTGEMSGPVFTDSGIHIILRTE
Chain of phosphoglycerate mutase (Leishmania major) (Q4Q090 1-553): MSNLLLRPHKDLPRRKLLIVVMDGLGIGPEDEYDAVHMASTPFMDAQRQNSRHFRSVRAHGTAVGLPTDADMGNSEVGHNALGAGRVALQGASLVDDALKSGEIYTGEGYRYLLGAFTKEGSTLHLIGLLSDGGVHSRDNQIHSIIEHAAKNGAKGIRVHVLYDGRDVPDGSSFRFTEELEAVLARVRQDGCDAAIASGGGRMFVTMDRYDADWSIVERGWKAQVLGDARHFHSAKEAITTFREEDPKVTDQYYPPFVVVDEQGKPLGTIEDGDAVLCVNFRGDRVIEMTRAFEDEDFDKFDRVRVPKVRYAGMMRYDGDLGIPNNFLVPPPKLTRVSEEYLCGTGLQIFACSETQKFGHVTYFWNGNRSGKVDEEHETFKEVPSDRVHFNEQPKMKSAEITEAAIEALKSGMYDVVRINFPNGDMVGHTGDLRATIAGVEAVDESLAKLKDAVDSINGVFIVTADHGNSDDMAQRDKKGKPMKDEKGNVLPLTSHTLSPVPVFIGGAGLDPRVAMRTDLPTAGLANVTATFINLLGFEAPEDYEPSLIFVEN
Chain of ATP-dependent 6-phosphofructokinase (Trypanosoma brucei brucei) (O15648 whole entry, looked up): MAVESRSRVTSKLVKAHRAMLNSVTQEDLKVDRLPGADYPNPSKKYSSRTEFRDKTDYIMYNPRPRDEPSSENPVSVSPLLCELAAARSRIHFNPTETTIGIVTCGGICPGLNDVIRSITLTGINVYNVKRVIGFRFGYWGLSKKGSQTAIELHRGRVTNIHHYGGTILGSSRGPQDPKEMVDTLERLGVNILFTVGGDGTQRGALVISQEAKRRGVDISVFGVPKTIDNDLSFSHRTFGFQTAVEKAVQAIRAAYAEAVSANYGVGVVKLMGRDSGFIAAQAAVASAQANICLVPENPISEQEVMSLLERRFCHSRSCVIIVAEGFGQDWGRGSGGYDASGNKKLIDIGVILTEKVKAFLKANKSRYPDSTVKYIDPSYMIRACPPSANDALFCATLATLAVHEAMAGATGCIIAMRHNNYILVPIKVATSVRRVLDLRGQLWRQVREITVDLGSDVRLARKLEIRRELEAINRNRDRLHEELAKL
Chain of Glucocorticoid receptor (Homo sapiens) (P04150 whole entry, looked up): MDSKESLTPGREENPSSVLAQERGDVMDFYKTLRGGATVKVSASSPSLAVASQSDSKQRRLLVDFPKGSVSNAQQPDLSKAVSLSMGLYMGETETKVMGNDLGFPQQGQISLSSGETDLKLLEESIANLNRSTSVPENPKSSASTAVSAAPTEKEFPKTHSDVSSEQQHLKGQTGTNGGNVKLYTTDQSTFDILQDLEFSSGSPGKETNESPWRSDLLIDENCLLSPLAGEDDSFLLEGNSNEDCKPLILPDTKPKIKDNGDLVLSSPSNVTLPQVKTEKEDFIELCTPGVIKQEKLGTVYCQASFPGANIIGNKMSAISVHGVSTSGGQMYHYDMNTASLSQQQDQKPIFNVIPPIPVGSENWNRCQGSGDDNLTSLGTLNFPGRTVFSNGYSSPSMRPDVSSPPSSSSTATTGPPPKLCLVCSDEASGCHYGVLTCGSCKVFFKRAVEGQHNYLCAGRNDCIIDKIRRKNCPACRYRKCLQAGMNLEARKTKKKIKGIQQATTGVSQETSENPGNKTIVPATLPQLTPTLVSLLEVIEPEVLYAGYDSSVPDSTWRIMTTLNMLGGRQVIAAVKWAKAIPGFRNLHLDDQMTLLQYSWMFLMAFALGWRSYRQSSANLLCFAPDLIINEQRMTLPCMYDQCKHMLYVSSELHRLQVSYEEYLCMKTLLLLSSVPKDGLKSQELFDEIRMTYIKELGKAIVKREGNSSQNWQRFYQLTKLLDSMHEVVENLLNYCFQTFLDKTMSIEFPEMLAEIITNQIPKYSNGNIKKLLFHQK
Chain of Phosphoglycerate kinase, glycosomal (Trypanosoma brucei brucei) (P07378 whole entry, looked up): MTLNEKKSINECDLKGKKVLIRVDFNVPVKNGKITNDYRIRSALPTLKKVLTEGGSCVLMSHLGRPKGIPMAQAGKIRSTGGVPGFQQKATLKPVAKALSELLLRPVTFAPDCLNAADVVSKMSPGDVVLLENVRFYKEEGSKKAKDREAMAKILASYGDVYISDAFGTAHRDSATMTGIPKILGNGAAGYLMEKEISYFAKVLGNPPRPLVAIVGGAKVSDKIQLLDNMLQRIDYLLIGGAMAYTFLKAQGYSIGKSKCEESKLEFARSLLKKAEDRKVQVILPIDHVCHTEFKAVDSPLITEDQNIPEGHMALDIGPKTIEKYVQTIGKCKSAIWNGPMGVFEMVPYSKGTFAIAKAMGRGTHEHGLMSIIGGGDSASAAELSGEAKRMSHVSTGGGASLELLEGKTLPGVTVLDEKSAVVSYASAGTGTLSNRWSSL

On to `O=[N+]([O-])c1ccc(O)c2ncccc12`, for which the result in assay [1] was inactive.

As for `Nc1ncnc2n[nH]c(Nc3ccc(F)cc3)c12`, the outcome in assay [2], in assay [3], in [4], in assay [5], in assay [6] and in assay [8] was inactive. The Potency entry in assay [7] was “inactive”.

Regarding `CN(C)c1cc2c(Nc3ccc4c(cnn4Cc4ccccc4)c3)ncnc2cn1`, the result in assay [2], in [3], in assay [4], in assay [5] and in [6] was inactive. The activation in assay [9] was 2.12% (inactive).

On to `CCN(CC)CCNC(=O)c1ccc(NS(C)(=O)=O)cc1`, for which the result in [2], in [3], in [4], in [5], in [6] and in assay [8] was inactive. The Potency result in assay [10], in assay [11] and in assay [7] was “inactive” each time. For the same compound, in assay [11], the viability change turned out to be 5.75%.

As to `CCCCCCCCCCCCCC[N+](C)(C)C`, the compound was called inactive in assay [1]. In assay [7], the Potency was 50.1 µM (active).

With `C[C@]12CCC(=O)C=C1CC[C@@H]1[C@@H]2[C@@H](O)C[C@@]2(C)[C@H]1CC[C@]2(O)C(=O)COC(=O)CCC(=O)O`, the activation in assay [9] is -0.0625% (inactive). Besides, in assay [12], the compound was classed as inactive.

`COc1cccc2c1[C@@H]1CN(CCCCn3c(=O)[nH]c4c(sc5ncc(-c6ccccc6)nc54)c3=O)C[C@@H]1CO2`: the result in assay [2], in assay [3], in assay [12], in [4], in assay [5] and in assay [6] was inactive. For the same compound, the Potency in assay [10] is 23.1 µM (active). Moreover, the activation in [9] was 0.5% (inactive). In addition, the Potency result in [7] is “inactive”.

Turning to `Nc1c2ccccc2nc2ccccc12`, the compound was classed as inactive in assay [1]. In addition, the Potency result in assay [7] is “inactive”.

As for `O=[N+]([O-])c1ccc(-c2nc(-c3ccc(F)cc3)c(-c3ccncc3)[nH]2)cc1`, the result in [2], in [3], in assay [12], in assay [5], in assay [6] and in assay [8] was inactive. Further, the activation in assay [9] is 4.88% (inactive). Besides, the Potency in assay [11] is 16.4 µM (active). Further, in assay [11], the viability change was -1.66%.

`CN(C(=O)C(Cl)Cl)c1ccc(OC(=O)c2ccco2)cc1`: the Potency entry in [7] was “inactive”.

`O=C(Nc1ccc(Cl)cc1)Nc1ccc(Cl)c(Cl)c1`: the call in assay [1] and in [13] was inactive. Further, the Potency result in assay [7] is “inactive”. Further, the activation in assay [14] is 4.25% (inactive).

For the compound `C1N2CN3CN1CN(C2)C3`, the Potency result in assay [7] is “inactive”.

As for `CN1CCCN(C(c2ccccc2)c2ccc(Cl)cc2)CC1` (stereo not drawn), in assay [7], the Potency entry was “inactive”.

With `OC(CCCN1CCCCC1)(c1ccccc1)c1ccccc1`, the Potency entry in assay [7] was “inactive”.

Take `O=C(Oc1ccccc1)c1cccc(C(=O)Oc2ccccc2)c1`: the compound was classed as inactive in assay [15] and in assay [16]. Besides, the activation in assay [14] was -8.17% (inactive).

With `CCCCCCCCCCCC[N+](C)(C)Cc1ccccc1`, the activation was -8.21% (inactive) in assay [17] and 1.25% (inactive) in assay [14]. Also, the compound was called inactive in assay [18], in [15] and in [16].

`OCc1c[nH]c2ccccc12`: the Potency result in assay [7] was “inactive”. In assay [17], the activation was -13.7% (inactive). For the same compound, the compound was classed as inactive in assay [18] and in assay [15].
